Where “and” joins values, the source holds several entries; their conditions need not be identical. Equal entries are not always repeated. About 83,000 compounds went through this panel and 20% of them were active in at least one assay; those are over-represented in the sample as a whole.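 The test compound was applied at a single concentration to cells in 96-well plates for 48 hours, and percent growth was recorded.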 Unmarked numbers belong to inactive results. Calls of active or inactive are those of the source. The calls were made as follows: active = growth percent below 10; inactive = the rest.
These molecules were tested on HCC-2998 colon (assay: NCI-60 one-dose screen, 48 h (100 = growth as untreated, 0 = no growth, -100 = all killed)). Settings: 10 µM unless noted.

| SMILES | growth |
| --- | --- |
| Cc1nn(-c2ccccc2)c2ncn(CC(=O)N/N=C/c3ccccc3O)c(=O)c12 | 36.2% |
| COc1ccc(C2=NN(C(=O)[C@H]3[C@@H](c4ccco4)c4sc(=O)[nH]c4S[C@@H]3C)C(c3ccc4ccccc4c3)C2)cc1 (stereo not given in full) | 27.3% |
| CCc1ccccc1NC(=O)N/C(N)=N/c1nc2ccccc2s1 | 3.52% (active) |
| O=C(Nc1ccc(Cl)c(C(F)(F)F)c1)N1CCN(c2cc(-c3cn(-c4ccccc4)nc3-c3cccc(O)c3)ccn2)CC1 | 6.31% (active) |
| NC(=O)c1ccc(-c2ccc3ncnc(N4CCc5cc(F)c(Cl)cc54)c3c2)cn1 | 89.7% |
| COc1cc2cc(C(=O)N3C[C@@H](CCl)c4c3cc(OC(=O)N(CCC(=O)N3CCN(C)CC3)[C@H]3CCSSC3)c3ccccc43)[nH]c2c(OC)c1OC | -94.3% (active) |
| COc1ccc2[nH]c(=O)c(CSc3ccccc3Nc3nccc(-c4ccc5c(c4)OCO5)n3)cc2c1 | 110% |

These molecules were tested on KM12 colon in the same assay as above. Settings: 10 µM unless noted.

| SMILES | growth |
| --- | --- |
| N#Cc1cc(-c2ccc3ncnc(N4CCc5cc(F)c(Cl)cc54)c3c2)cnc1N | 67.2% |
| Cn1cc(Nc2ncnc(-c3ccc(N4CCCC4)c(C#N)c3)n2)cn1 | 55.2% |
| CN(C)CCCc1ccc(Nc2cnn(C)c(=O)c2Cl)cc1 | 111% |
| O=Cc1cncc(-c2ccc3ncnc(N4CCc5cc(F)c(Cl)cc54)c3c2)c1 | 81.8% |
| N#CC1=C(c2cccs2)Nc2c(c(-c3ccccc3)nn2-c2ccccc2)C12C(=O)Nc1ccccc12 (stereo not given) | 9.03% (active) |
| O=C(CSc1nc2sc3c(c2c(=O)n1-c1ccc(Cl)cc1)CCCC3)NNC(=O)c1ccc(F)cc1 | 101% |
| COc1ccc(-c2cc(-c3cc(OC)c(OC)c(OC)c3)[nH]c(=O)c2C#N)cc1 | 75.8% |
| CC(=O)Nc1cccc(-n2c(COc3ccc(Br)cc3)nc3ccccc32)c1 | 103% and 101% |
| Cc1cc(Cl)ccc1NC(=O)Nc1ccc(-c2ccc3c(c2)NC(=O)/C3=C\c2ccc[nH]2)cc1 | 25.8% |
| Nc1cc(-c2c[nH]c3ccc(Br)cc23)nc2cc(-c3c[nH]c4ccccc34)nn12 | -65.4% (active) |
| CCc1ccc(SC2c3cc(OC)ccc3Oc3nc(N)c(C#N)c(N)c32)cc1 (stereo not given) | -17.7% (active) |
| COc1ccc(C(=O)NNC(=O)CSc2nc3sc4c(c3c(=O)n2-c2ccc(Cl)cc2)CCCC4)cc1 | 98% |
| CNc1nc2ccccc2n2c(-c3ccc(O)c(O)c3)cnc12 | -0.402% (active) |
| CN(CCSSCCN1CCOCC1)C(=O)Oc1cc2c(c3ccccc13)[C@H](CCl)CN2C(=O)c1cc2cc(OCCCN3CCC3)ccc2[nH]1 | -23.5% (active) |
| Cn1cc(-c2cc(N)n3nc(-c4c[nH]c5ccc(F)cc45)cc3n2)c2cccnc21 | -66% (active) |
| O=C(Cn1c(-c2ccccc2)nc2ccccc21)N=Nc1c(O)[nH]c2ccc(Br)cc12 | 15% |
| O=C(NN1C(=O)/C(=C/C=C/c2ccc([N+](=O)[O-])o2)SC1=S)c1ccncc1 | -94.3% (active) |
| CCCCCCCCCc1ccc(C(=O)Nc2cc(C)ccc2C(=O)OC)cc1 | 105% |
| COc1ccc(N=Nc2c(N)nn3c(-c4ccc([N+](=O)[O-])cc4)ccnc23)cc1 | 102% |

| SMILES | growth |
| --- | --- |
| COc1ccc2[nH]c(O)c(N=Nc3nc(-c4ccc(Cl)cc4)cs3)c2c1 | 4.66% (active) |
| C[C@@H](Nc1c(C#N)cnc2ccc(-c3cnc4[nH]ncc4c3)cc12)c1ccccc1 | 30% |
| CS(=O)(=O)Nc1cccc(-n2c(COc3ccc(OC(F)(F)F)cc3)nc3ccccc32)c1 | 91.9% and 101% |
| Cc1cc(C(NC(=O)CCCCCNc2cccc3c2C(=O)N(C2CCC(=O)CC2=O)C3=O)c2cccc(N(C)C)c2)c(O)c2ncccc12 (stereo not given) | 15.3% |
| COc1ccc(S(=O)(=O)Nc2ccc(-c3ccc4c(c3)NC(=O)/C4=C\c3ccc[nH]3)cc2)cc1OC | 33.6% |
| COc1ccc(-c2nc3ccccc3n2CC(=O)N=Nc2c(O)[nH]c3ccc(OC)cc23)cc1 | 85% |
| Cc1ccc(C(C(=O)NC2CCCCC2)N(Cc2ccccc2Cl)C(=O)c2ccc(CN3CCOCC3)o2)o1 (stereo not given) | 99.4% |
| COc1ccc(N=Nc2c(N)nn3c(-c4ccc(OC)c(OC)c4)ccnc23)cc1 | 97.9% |
| Cc1ccc(Cl)cc1NC(=O)N/C(N)=N/c1nc2ccccc2s1 | -28.7% (active) |
| N#Cc1cc(-c2ccnc(Nc3ccc(N4CCN(C5COC5)CC4)cc3)n2)ccc1N1CCCC1 | 83.2% |
| COc1ccc(-c2nc3ccc(-c4nnc(SCC(=O)Nc5ccc(/C(C)=N\O)cc5)o4)cc3[nH]2)cc1 | 37.6% |
| O=C1/C(=C/c2cnc(-c3ccccc3)s2)SC(=S)N1Cc1ccc2c(c1)OCO2 | 99.7% |
| Cc1nn(-c2ccccc2)c2ncn(CC(=O)N/N=C/c3ccccc3O)c(=O)c12 | 25.8% |
| COc1ccc(C2=NN(C(=O)[C@H]3[C@@H](c4ccco4)c4sc(=O)[nH]c4S[C@@H]3C)C(c3ccc4ccccc4c3)C2)cc1 (stereo not given in full) | 33.9% |
| CCc1ccccc1NC(=O)N/C(N)=N/c1nc2ccccc2s1 | -3.54% (active) |
| O=C(Nc1ccc(Cl)c(C(F)(F)F)c1)N1CCN(c2cc(-c3cn(-c4ccccc4)nc3-c3cccc(O)c3)ccn2)CC1 | -8.11% (active) |
| NC(=O)c1ccc(-c2ccc3ncnc(N4CCc5cc(F)c(Cl)cc54)c3c2)cn1 | 96.1% |
| COc1cc2cc(C(=O)N3C[C@@H](CCl)c4c3cc(OC(=O)N(CCC(=O)N3CCN(C)CC3)[C@H]3CCSSC3)c3ccccc43)[nH]c2c(OC)c1OC | -29% (active) |
| COc1ccc2[nH]c(=O)c(CSc3ccccc3Nc3nccc(-c4ccc5c(c4)OCO5)n3)cc2c1 | 89.7% |
